This passage reports Potency results from PubChem BioAssay (Tox21).

A short description of assay [1]: Nuclear factor erythroid 2-related factor 2/antioxidant responsive element (Nrf2/ARE) small molecule agonists: luciferase reporter gene qHTS assay in human keratinocytes (AID 1919969). Note: nearly all actives have a fitted effect of over 35% in size. Note: potency is the fitted concentration of half-maximal effect. In general terms: A reporter such as luciferase makes a cellular process visible.
Assay [2] has as its target Gonadotropin-releasing hormone receptor (Homo sapiens) (UniProt P30968). Put plainly: Human gonadotropin-releasing hormone receptor (GnRHR) small molecule agonists, calcium flux assay in GnRHR-HEK293 cells (AID 1920063). Note: nearly all actives have a fitted effect of over 35% in size. The method, boiled down:
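HEK293 cells stably expressing human GnRHR were plated 18 h at 37 °C, loaded with calcium dye 1 h at 37 °C, then given compound in agonist mode; fluorescence (Ex/Em 480/540) read kinetically for 3 min at 1 s intervals.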
On the technique in general: A change in cytosolic calcium serves as a functional read-out for many receptors and channels.

Assay [3] concerns the target KiSS-1 receptor (Homo sapiens) (UniProt Q969F8). Put plainly: Human kisspeptin (KISS1R) small molecule agonists, calcium flux assay in KISS1R-HEK293 cells (AID 1920064; active = well fitted activation curve with a large enough effect in the repeat runs). An outline of the steps:
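HEK293 cells stably expressing human KISS1R were plated 18 h at 37 °C, loaded with calcium dye for 1 h at 37 °C, then given compound by pin tool. Fluorescence (Ex/Em 480/540) was read kinetically for 3 min.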

Assay [4] can be described thus: G protein-coupled receptor (GPCR) small molecule agonists, calcium flux assay: HEK293 wild type cell line counter screen (AID 1920065). The method, boiled down:
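Cells were plated and cultured 18 h at 37 C/5% CO2, then loaded with calcium dye for 1 h at 37 C. Compounds in DMSO were pin-transferred in agonist mode, and fluorescence (Ex/Em 480/540) was read kinetically for 3 min at 1 s intervals.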

The nature of assay [5]: p53 small molecule agonists, cell-based qHTS assay with human liver microsomes (AID 1963577).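 Note: p53 response element beta-lactamase reporter cells with liver microsomes plus NADPH.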 An outline of the steps:
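HLM-supplemented p53RE-bla reporter assay: 16 h compound exposure at 37 C, microsomes and NADPH each 0.5 mg/mL final, read by fluorescence intensity.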

The nature of assay [6]: p53 small molecule agonists, cell-based qHTS assay with rat liver microsomes (AID 1963578). An outline of the steps: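 Quantitative HTS of the Tox21 10K library: p53RE-bla cells, rat liver microsomes plus NADPH at 0.5 mg/mL final each, 16 h at 37 C, beta-lactamase fluorescence detection.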
A general note: In qHTS, concentration-response curves come from the screen itself.

Assay [7] can be described thus: p53 small molecule agonists, cell-based qHTS assay with human liver microsomes: qHTS cell viability counter screen (AID 1963579). Note: nearly all actives have a fitted effect of over 45% in size. An outline of the steps:
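Viability of p53RE-bla cells is measured as CellTiter-Glo luminescence following a 16 h, 37 C incubation with compound, liver microsomes from human donors and NADPH.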

Assay [8] in a line: p53 small molecule agonists, cell-based qHTS assay with rat liver microsomes: qHTS cell viability counter screen (AID 1963580). Note: nearly all actives have a fitted effect of over 45% in size. The method, boiled down:
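Viability is assessed in parallel with the p53 reporter read: HCT-116 p53RE-bla cells receive compounds plus rat microsomes and NADPH (0.5 mg/mL final apiece), incubate 16 h at 37 C, and then CellTiter-Glo luminescence is recorded.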

The nature of assay [9]: p53 small molecule agonists, cell-based qHTS assay (AID 1963582; active = well fitted activation curve with a large enough effect in the signal ratio in the repeat runs, not every such curve was filed as active; the % refers to the signal ratio). The method, boiled down: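 p53RE-bla beta-lactamase reporter cells rested 5 h at 37 C/5% CO2, then received compounds in DMSO by pin transfer and were incubated 16 h at 37 C. LiveBLAzer B/G FRET substrate was loaded for 2 h at room temperature before fluorescence reading.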
Assay [10] concerns the target 5-hydroxytryptamine receptor 2A (Homo sapiens) (UniProt P28223). Put plainly: 5-hydroxytryptamine receptor 2A (HTR2A) small molecule antagonists, cell-based qHTS assay (AID 1963586). Note: nearly all actives have a fitted effect of over 45% in size. Note: potency is the fitted concentration of half-maximal effect. An outline of the steps: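 Antagonist-mode intracellular calcium assay: DOI (4 nM) added after 5 min compound pre-incubation at room temperature to dye-loaded HTR2A-CHO cells. Fluorescence followed for 3 min, sampled every second.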

Assay [11] has the same target. Put plainly: 5-hydroxytryptamine receptor 2A (HTR2A) small molecule agonists, cell-based qHTS assay (AID 1963587). Note: nearly all actives have a fitted effect of over 30% in size. An outline of the steps: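 CHO cells stably expressing human HTR2A, plated 18 h, loaded with calcium dye 1 h at 37 C. Agonist mode: compounds added and intracellular calcium fluorescence recorded kinetically for 2 min at 1 sec intervals.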
Assay [12] concerns the target Muscarinic acetylcholine receptor M1 (Homo sapiens) (UniProt P11229). Put plainly: Cholinergic receptor muscarinic 1 (CHRM1) small molecule antagonists, cell-based qHTS assay (AID 1963588). Note: nearly all actives have a fitted effect of over 40% in size. Note: potency is the fitted concentration of half-maximal effect. An outline of the steps: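 CHRM1-CHO calcium-flux assay, antagonist mode. Cells were seeded 18 h, dye-loaded 1 h at 37 C and given compound for 5 min at RT, then acetylcholine was added at 50nM. FDSS fluorescence was read 3 min; 15 concentrations, three runs.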

Assay [13] has the same target. As to the kind of experiment: Cholinergic receptor muscarinic 1 (CHRM1) small molecule agonists, cell-based qHTS assay (AID 1963589). Note: nearly all actives have a fitted effect of over 35% in size. An outline of the steps: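 CHO cells stably expressing human CHRM1, seeded 18 h at 37 C/5% CO2, dye-loaded 1 h at 37 C, then given compound in agonist mode; intracellular calcium fluorescence read kinetically at 1 s intervals. Fifteen concentrations, three independent runs.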

Assay [14] is described as follows: cAMP Responsive Elements (CRE) small molecule agonists, cell-based qHTS assay (AID 1963590). The method, boiled down: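 CRE-bla HEK 293T cells in DMEM with 10% dialyzed FBS, NEAA, pyruvate and 25 mM HEPES were plated 18 h at 37 C/5% CO2, then exposed to compounds in DMSO for 3 h before LiveBLAzer B/G FRET substrate addition.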
Assay [15] in a line: cAMP Responsive Elements (CRE) small molecule antagonists, cell-based qHTS assay (AID 1963591; active = well fitted inhibition curve with a large enough effect in the signal ratio in the repeat runs, not every such curve was filed as active; the % refers to the signal ratio). The method, boiled down:
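CRE-bla HEK293T cells were plated 18 h at 37 °C/5% CO2, pinned with compound in DMSO, then stimulated with NKH477 at 0.25 uM final for 3 h. LiveBLAzer B/G FRET substrate was added and plates incubated 2 h at room temperature.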

Assay [16] addresses Beta-2 adrenergic receptor (Homo sapiens) (UniProt P07550). Put plainly: Adrenergic beta2 receptor (ADRB2) small molecule antagonists, cell-based qHTS assay (AID 1963592). Note: series mostly up to about 92 µM; nearly all actives have a fitted effect of over 50% in size. An outline of the steps: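 Cells (CHO, stable ADRB2 overexpression) incubated 18-20hr at 37C; compounds added from DMSO; agonist mix (1nM isoproterenol, 100uM IBMX, 25uM Ro-20-1724) added; 0.5hr RT; d2-cAMP and anti-cAMP-cryptate added; 1hr RT; 665/615 nm read.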

A short description of assay [17]: p53 small molecule agonists, cell-based qHTS assay: qHTS cell viability counter screen (AID 1963581). Note: nearly all actives have a fitted effect of over 45% in size. An outline of the steps: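 p53RE-bla HCT-116 cells were exposed to compounds for 16 h at 37 C; after the beta-lactamase FRET read in the same wells, CellTiter-Glo was added and luminescence (intracellular ATP) read after 30 min at room temperature.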
The target in assay [18] is D(2) dopamine receptor (Homo sapiens) (UniProt P14416). As to the kind of experiment: Dopamine D2 receptor (DRD2) small molecule agonists, cell-based qHTS assay (AID 1963594). Note: nearly all actives have a fitted effect of over 35% in size. An outline of the steps: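 HEK293 cells stably expressing human DRD2, pre-treated with PDE inhibitor Ro20-1724 (0.1 mM final) and compound 10 min at room temperature, then stimulated with NKH477 (200nM […]) for 30 min. cAMP read by HTRF (665/620 nm).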

Assay [19] has the same target. Put plainly: Dopamine D2 receptor (DRD2) small molecule antagonists, cell-based qHTS assay (AID 1963595; active = well fitted inhibition curve with a large enough effect in the signal ratio in the repeat runs, with a control signal flat; the % refers to the signal ratio; note: potency is the fitted concentration of half-maximal effect). An outline of the steps:
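Antagonist mode in DRD2-HEK293 cells: after compound addition with 0.1 mM Ro20-1724, cells received quinpirole (12 nM) and NKH477 (200 nM) for 30 min at room temperature; HTRF cAMP read after 1 h detection.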

Several values for one entry are separate records, joined by “and”; a condition that tells them apart may be missing. Equal values may be shown once. Inconclusive results are not listed. Activity calls are given as the source filed them. Unless noted, calls come from the whole dose curve.

Chain of Gonadotropin-releasing hormone receptor (Homo sapiens) (P30968 whole entry, looked up): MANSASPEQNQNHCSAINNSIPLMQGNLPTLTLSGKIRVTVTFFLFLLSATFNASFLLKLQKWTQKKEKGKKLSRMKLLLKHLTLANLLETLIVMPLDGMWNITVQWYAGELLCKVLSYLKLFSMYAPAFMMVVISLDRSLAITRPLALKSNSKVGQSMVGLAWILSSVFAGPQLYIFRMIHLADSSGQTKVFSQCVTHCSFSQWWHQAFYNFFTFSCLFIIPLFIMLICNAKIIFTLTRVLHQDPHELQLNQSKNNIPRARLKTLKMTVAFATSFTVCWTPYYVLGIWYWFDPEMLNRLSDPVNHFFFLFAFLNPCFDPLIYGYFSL
Chain of 5-hydroxytryptamine receptor 2A (Homo sapiens) (P28223 whole entry, looked up): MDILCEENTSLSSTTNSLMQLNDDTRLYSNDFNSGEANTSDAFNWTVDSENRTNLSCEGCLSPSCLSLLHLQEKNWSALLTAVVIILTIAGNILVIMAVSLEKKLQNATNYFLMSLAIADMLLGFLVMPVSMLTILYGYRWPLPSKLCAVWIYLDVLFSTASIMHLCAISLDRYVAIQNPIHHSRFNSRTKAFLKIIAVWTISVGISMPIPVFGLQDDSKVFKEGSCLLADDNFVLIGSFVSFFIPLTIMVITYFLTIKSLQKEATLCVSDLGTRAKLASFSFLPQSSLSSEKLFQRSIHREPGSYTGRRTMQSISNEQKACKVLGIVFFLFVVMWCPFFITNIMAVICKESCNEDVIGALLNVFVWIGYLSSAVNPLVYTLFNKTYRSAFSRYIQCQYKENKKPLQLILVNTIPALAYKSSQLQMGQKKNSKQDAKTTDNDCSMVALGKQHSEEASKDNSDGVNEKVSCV
Chain of Beta-2 adrenergic receptor (Homo sapiens) (P07550 whole entry, looked up): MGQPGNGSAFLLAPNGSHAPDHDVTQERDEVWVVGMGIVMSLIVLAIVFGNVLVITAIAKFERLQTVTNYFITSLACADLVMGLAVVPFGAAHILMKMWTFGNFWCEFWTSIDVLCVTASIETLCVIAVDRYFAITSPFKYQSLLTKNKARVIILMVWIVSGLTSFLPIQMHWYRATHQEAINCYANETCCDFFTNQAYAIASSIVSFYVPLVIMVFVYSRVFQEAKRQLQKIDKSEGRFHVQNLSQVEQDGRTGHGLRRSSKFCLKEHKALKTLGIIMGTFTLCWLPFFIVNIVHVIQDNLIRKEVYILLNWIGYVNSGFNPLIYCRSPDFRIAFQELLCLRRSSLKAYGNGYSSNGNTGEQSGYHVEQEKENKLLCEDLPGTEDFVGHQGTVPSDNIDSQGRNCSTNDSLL
Chain of Muscarinic acetylcholine receptor M1 (Homo sapiens) (P11229 whole entry, looked up): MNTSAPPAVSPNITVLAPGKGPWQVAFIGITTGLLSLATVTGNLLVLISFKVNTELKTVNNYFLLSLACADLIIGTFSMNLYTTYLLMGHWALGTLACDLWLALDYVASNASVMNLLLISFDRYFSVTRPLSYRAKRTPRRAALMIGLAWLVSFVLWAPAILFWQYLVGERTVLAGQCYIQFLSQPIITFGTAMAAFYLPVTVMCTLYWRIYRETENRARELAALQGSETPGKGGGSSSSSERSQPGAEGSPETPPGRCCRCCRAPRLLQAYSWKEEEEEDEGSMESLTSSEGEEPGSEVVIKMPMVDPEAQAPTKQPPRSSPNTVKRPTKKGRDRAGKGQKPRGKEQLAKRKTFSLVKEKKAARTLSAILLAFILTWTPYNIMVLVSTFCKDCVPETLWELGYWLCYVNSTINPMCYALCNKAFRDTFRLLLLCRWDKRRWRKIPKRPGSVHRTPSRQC
Chain of D(2) dopamine receptor (Homo sapiens) (P14416 whole entry, looked up): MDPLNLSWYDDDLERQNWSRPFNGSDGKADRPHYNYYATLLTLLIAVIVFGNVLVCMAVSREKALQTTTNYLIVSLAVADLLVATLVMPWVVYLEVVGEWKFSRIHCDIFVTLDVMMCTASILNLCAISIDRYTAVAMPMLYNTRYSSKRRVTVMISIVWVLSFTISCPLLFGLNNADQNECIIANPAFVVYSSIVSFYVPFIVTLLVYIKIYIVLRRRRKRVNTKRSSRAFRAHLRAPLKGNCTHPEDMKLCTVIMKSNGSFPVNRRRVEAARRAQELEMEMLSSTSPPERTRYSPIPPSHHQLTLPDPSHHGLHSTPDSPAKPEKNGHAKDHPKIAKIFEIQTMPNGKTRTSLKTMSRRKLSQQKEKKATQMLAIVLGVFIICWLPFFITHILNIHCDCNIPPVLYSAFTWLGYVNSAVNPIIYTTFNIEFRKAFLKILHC
Chain of KiSS-1 receptor (Homo sapiens) (Q969F8 whole entry, looked up): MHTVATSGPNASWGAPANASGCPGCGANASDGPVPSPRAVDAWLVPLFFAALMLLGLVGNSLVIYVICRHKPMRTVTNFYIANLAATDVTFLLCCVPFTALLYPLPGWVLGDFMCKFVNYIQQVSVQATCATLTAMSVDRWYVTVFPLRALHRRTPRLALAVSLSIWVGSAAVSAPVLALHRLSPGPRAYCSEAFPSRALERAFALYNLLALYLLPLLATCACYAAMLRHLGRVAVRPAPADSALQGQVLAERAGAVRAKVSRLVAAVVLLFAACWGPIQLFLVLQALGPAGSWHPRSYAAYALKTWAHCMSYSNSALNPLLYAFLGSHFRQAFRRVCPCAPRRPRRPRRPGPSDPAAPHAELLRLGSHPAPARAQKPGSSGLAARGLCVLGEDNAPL

As to `c1ccc2c(c1)OCC(C1=NCCN1)O2` (centres undefined), the Potency in assay [1] is 23.7 µM (active). In addition, the Potency result in assay [2], in assay [3], in assay [4], in assay [5], in assay [6] and in assay [7] was “inactive” each time. In addition, the Potency result in assay [8], in assay [9], in assay [10], in assay [11], in assay [12] and in assay [13] was “inactive” each time. Moreover, the Potency entry in [14], in assay [15] and in [16] was “inactive” each time.
Consider `O=C(CCCN1CCC(n2c(=O)[nH]c3ccccc32)CC1)c1ccc(F)cc1`, for which the Potency result in [1], in assay [2], in assay [3], in assay [4], in [5] and in assay [6] was “inactive” throughout. Further, the Potency entry in assay [7], in assay [8], in assay [17], in [9], in assay [13] and in assay [18] was “inactive” in each case. Also, the Potency was 1830 nM (active) in assay [10], 2050 nM (active) in [12] and 42.2 nM (active) in assay [19].
As to `c1cc(OCC2CO2)ccc1Cc1ccc(OCC2CO2)cc1` (centres undefined), in [1], the Potency was 27.4 µM (active) and 27.3 µM (active). Moreover, the Potency entry in assay [2], in assay [3], in [4], in assay [5], in assay [6] and in assay [7] was “inactive” in each case. In addition, the Potency result in assay [8], in assay [17], in [10], in assay [11], in assay [12] and in assay [13] was “inactive” in each case. Further, the Potency entry in assay [16], in assay [18] and in assay [19] was “inactive” each time.
For `[O-][Br+2]([O-])O`, the Potency entry in assay [1], in assay [2], in assay [3], in assay [4], in assay [5] and in assay [6] was “inactive” throughout. For the same compound, the Potency result in [7], in assay [8], in assay [17], in [9], in assay [10] and in assay [11] was “inactive” each time. The Potency result in assay [12], in [13], in assay [14], in [15], in assay [16] and in assay [18] was “inactive” each time. Besides, in [19], the Potency result was “inactive”.
As to `O=[N+]([O-])c1ccc(O)c([N+](=O)[O-])c1`, the Potency entry in assay [1], in assay [2], in [3], in [4], in assay [5] and in assay [6] was “inactive” throughout. Moreover, the Potency entry in assay [7], in assay [17], in assay [9], in [10], in [11] and in [12] was “inactive” in each case. The Potency entry in assay [13], in assay [16], in assay [18] and in [19] was “inactive” in each case.
Consider `COC(=O)COc1ccc(Cl)cc1Cl`, for which the Potency result in assay [1], in assay [2], in [3], in [4], in assay [5] and in assay [6] was “inactive” in each case. Further, the Potency result in assay [7], in assay [8], in [17], in assay [9], in assay [10] and in assay [11] was “inactive” each time. Besides, the Potency entry in [12], in [13], in assay [16], in assay [18] and in assay [19] was “inactive” each time.
